Results published in PubChem BioAssay.
Calls of active or inactive are those of the source.

Assays:
[1] = small molecules captured by biotinylated probe aFSTL3 – biochemical, small-molecule microarray, fluorescence 635/667, stem cell growth factor project, primary screen (AID 1064); conditions: higher = more signal;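 also: measures binding of the biotinylated anti-FSTL3 antibody to printed compounds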
[2] = binders from COS7 lysate, DM2A8 probe, primary screen, torsin A project, cell lysate, small-molecule microarray, fluorescence 635/667 (AID 1065); conditions: higher = more signal, COS7 lysate expressing mutant human TOR1A
[3] = small molecules captured by biotinylated probe aFGF2 – biochemical, small-molecule microarray, fluorescence 635/667, stem cell growth factor project, primary screen (AID 1067); conditions: higher = more signal;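 also: measures binding of biotinylated aFGF2 protein to printed compounds on slides; z-score merges feature fluorescence and signal-to-noise across triplicate slides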
[4] = small molecules captured by biotinylated probe aFGF10 – biochemical, small-molecule microarray, fluorescence 635/667, stem cell growth factor project, primary screen (AID 1071); conditions: higher = more signal;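 also: score merges 667 nm spot intensity and signal to noise from triplicate slides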
[5] = molecular target: Neurogenic locus notch homolog protein 2 (Homo sapiens) (UniProt Q04721); assay: small molecules binding Notch2 protein – biochemical, small-molecule microarray, 635 nm fluorescence, stem cell growth factors, primary screen (AID 1073); conditions: higher = more signal
[6] = molecular target: Pro-neuregulin-1, membrane-bound isoform (Homo sapiens) (UniProt Q02297); assay: small molecules binding neuregulin-1 protein – biochemical, small-molecule microarray, fluorescence 635/667, psychiatric disease protein project, primary screen (AID 1075); conditions: NRG1 binding, 635 nm fluorescence, higher = more signal;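 also: score combines 667 nm spot fluorescence with signal to noise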
[7] = test system: Neuregulin-1 EGF-like domain; assay: small molecules binding NRG1 EGF domain – biochemical, small-molecule microarray, 635 nm fluorescence, primary screen (AID 1081); conditions: higher = more signal;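 also: binding of the protein to compounds printed on small-molecule microarray slides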
[8] = FRG1 expression reporter modulators in myotubes – cell-based, C2C12 myotubes, firefly/Renilla luciferase, luminescence, FRG1 inhibition for FSHD, primary screen (AID 1084); conditions: FRG1 promoter luciferase, higher = more signal, called active from +8 up or from −8 down
[9] = small molecules captured by biotinylated probe aFST – biochemical, small-molecule microarray, fluorescence 635/667, stem cell growth factor project, primary screen (AID 1086); conditions: higher = more signal;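 also: score merges 667 nm fluorescence with signal-to-noise of each printed compound spot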
[10] = binders of probe aHhip on microarray, primary screen, stem cell growth factor project, biochemical, small-molecule microarray, fluorescence 635/667 (AID 1087); conditions: higher = more signal;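 also: score merges spot fluorescence at 667nm with spot signal to noise ratio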
[11] = test system: PRMT1 (protein arginine N-methyltransferase 1); assay: small molecules binding arginine methyltransferase PRMT1 – biochemical, small-molecule microarray, 635 nm fluorescence, primary screen (AID 1088); conditions: higher = more signal;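 also: binding of Prmt1 protein to compounds spotted on small-molecule microarray slides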
[12] = growth effects on S. cerevisiae YJM789 – YJM789 clinical isolate, OD600, 24 h, basal, primary screen (AID 1089); conditions: higher = more signal, called active from +8 up or from −8 down;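 also: growth of clinical yeast isolate S. cerevisiae YJM 789 seeded 1000 cells per well; test concentration not given here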
[13] = S. pombe growth modifiers, basal conditions – strain 972, OD600, 24 h, no modulator, primary screen (AID 1090);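 also: basal condition with compound alone and no growth modifier present; test concentration not given here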; conditions: S. pombe 972 growth, higher = more signal, called active from +8 up or from −8 down
[14] = budding yeast growth modifiers under rapamycin – strain BY4716, OD600, 96 h, primary screen (AID 1091); also: test concentration not given here; conditions: S. cerevisiae BY4716 + rapamycin, higher = more signal, called active from +8 up or from −8 down
[15] = molecular target: Torsin-1A-interacting protein 2 (Homo sapiens) (UniProt Q8NFQ8); assay: small molecules binding lysate-expressed LULL1 – cell lysate, human LULL1 lysate, 635/667 nm fluorescence, primary screen (AID 1092); conditions: small-molecule microarray, hLULL1 lysate binding, 635 nm fluorescence; higher = more signal;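 also: probe is lysate of COS7 cells overexpressing human LULL1; score merges per-feature 667 nm fluorescence with signal-to-noise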
[16] = optical density change of DRC41 E. coli – strain DRC41, OD650, 24 h, E. coli filamentation project, primary screen (AID 1093);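 also: MC1000 strain lacking acrAB efflux and sulA so SOS filamentation is blocked; test concentration not given here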; conditions: E. coli DRC41 growth, higher = more signal, called active from +8 up or from −8 down
[17] = probe aLefty2 binding to arrayed compounds – biochemical, biotinylated probe, 635/667 nm fluorescence, primary screen (AID 1094); conditions: small-molecule microarray, higher = more signal;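 also: score merges spot fluorescence near 667 nm with spot signal-to-noise ratio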
[18] = test system: Noggin (protein binding on small-molecule microarray); assay: small molecules binding Noggin protein – biochemical, 635/667 nm fluorescence, primary screen (AID 1095); conditions: 635 nm fluorescence, higher = more signal;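 also: score merges 667 nm feature fluorescence with signal to noise over triplicate slides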
[19] = molecular target: Neurogenic locus notch homolog protein 3 (Homo sapiens) (UniProt Q9UM47); assay: small molecules binding NOTCH3 protein – biochemical, 635/667 nm fluorescence, primary screen (AID 1096); conditions: small-molecule microarray, 635 nm fluorescence, higher = more signal
[20] = probe aEGFR binding to arrayed compounds – biochemical, biotinylated probe, 635/667 nm fluorescence, primary screen (AID 1097); conditions: small-molecule microarray, higher = more signal;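 also: probe is a biotinylated anti-EGFR antibody binding compounds printed on slides; score combines fluorescence near 667 nm and signal to noise of each spot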

Neurogenic locus notch homolog protein 2 (Homo sapiens), sequence (Q04721 whole entry, looked up, canonical isoform): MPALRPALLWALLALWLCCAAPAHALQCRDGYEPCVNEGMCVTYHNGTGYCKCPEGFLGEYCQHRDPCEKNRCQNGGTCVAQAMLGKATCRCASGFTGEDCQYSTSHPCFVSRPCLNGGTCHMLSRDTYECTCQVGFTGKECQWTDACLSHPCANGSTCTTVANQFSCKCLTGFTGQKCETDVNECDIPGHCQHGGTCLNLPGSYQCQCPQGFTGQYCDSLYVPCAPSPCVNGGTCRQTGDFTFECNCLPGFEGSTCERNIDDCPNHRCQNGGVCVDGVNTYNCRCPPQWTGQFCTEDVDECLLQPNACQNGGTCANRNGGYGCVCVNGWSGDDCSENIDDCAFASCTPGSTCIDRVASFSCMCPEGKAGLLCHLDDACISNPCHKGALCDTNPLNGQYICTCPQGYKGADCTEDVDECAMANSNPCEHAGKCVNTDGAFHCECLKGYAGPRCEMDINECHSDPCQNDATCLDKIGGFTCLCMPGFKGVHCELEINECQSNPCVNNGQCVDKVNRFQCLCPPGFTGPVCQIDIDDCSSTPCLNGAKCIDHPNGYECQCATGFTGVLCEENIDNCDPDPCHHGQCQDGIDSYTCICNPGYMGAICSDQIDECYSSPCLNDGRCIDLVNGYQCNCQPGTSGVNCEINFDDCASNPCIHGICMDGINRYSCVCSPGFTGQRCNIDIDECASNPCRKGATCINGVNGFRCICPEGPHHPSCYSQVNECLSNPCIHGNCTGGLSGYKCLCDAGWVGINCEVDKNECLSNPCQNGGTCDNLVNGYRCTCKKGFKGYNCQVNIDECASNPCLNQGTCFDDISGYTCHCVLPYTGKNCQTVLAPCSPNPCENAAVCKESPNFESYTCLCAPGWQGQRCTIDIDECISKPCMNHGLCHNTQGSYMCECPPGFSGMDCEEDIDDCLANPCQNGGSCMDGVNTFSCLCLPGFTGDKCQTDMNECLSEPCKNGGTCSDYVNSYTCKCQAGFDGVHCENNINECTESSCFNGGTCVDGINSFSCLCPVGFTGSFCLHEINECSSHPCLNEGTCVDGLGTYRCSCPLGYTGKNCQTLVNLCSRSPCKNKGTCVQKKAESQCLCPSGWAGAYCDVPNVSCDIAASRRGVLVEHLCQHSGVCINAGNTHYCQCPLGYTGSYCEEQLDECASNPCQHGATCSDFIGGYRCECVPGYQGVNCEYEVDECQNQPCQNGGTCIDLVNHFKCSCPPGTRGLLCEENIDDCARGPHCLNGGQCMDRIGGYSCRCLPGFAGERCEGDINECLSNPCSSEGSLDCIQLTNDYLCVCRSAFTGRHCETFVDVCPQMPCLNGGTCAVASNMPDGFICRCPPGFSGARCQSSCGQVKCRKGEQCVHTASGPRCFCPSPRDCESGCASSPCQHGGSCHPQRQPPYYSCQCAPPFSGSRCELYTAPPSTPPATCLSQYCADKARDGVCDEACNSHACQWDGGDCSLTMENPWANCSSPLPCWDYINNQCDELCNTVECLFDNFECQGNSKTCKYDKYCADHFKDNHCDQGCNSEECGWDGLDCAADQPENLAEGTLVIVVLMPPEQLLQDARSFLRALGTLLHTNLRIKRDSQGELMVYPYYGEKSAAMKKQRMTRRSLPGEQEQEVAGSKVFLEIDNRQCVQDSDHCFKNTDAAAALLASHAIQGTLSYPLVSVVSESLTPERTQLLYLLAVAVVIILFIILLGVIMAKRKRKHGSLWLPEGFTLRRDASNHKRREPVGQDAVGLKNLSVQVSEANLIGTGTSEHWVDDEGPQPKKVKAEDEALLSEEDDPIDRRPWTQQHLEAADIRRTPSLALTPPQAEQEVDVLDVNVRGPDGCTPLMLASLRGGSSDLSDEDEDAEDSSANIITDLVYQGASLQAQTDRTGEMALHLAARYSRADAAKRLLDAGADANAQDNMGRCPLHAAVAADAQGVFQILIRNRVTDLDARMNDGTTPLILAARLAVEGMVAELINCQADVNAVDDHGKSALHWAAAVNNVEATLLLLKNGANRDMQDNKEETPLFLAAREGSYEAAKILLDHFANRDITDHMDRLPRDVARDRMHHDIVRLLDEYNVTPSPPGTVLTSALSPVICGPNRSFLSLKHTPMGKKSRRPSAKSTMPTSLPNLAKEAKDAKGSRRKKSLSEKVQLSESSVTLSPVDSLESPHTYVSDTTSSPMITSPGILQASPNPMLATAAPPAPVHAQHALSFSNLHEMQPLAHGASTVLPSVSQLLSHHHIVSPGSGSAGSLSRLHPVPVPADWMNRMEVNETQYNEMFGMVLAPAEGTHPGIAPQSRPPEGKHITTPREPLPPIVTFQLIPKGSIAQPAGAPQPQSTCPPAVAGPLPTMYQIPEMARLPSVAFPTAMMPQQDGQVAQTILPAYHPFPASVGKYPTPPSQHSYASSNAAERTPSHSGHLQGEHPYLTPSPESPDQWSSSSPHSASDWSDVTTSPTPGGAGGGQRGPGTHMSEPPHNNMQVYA
Torsin-1A-interacting protein 2 (Homo sapiens), sequence (Q8NFQ8 whole entry, looked up): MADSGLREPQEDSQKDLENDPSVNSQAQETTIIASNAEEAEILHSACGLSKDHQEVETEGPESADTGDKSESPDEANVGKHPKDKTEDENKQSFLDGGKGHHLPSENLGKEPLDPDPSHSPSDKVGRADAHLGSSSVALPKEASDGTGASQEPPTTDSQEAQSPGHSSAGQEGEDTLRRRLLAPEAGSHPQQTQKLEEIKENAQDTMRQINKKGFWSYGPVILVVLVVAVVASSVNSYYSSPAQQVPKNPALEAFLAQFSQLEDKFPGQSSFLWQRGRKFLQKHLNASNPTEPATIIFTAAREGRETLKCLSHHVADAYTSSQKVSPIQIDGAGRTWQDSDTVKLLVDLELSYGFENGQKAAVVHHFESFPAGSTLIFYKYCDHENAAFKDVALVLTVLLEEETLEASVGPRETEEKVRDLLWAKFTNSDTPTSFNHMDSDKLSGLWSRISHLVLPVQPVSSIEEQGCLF
Pro-neuregulin-1, membrane-bound isoform (Homo sapiens), sequence (Q02297 whole entry, looked up, the tested form may be a part, canonical isoform): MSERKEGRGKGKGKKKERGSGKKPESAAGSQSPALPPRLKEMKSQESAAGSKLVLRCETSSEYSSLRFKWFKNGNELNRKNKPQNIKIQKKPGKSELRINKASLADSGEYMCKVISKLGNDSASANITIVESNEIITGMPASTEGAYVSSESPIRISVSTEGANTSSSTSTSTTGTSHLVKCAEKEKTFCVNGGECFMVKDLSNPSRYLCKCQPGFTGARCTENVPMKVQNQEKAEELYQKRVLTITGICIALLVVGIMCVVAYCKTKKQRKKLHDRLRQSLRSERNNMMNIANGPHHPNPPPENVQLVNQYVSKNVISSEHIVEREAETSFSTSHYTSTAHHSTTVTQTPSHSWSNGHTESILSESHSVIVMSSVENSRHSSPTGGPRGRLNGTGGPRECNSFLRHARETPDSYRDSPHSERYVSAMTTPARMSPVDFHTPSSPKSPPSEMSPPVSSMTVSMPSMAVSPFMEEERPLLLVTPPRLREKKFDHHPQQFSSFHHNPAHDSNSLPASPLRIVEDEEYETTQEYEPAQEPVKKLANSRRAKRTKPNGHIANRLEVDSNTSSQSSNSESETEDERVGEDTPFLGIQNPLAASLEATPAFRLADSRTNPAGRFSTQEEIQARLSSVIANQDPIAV

SMILES | composite z-score [1] | composite z-score [2] | composite z-score [3] | composite z-score [4] | composite z-score [5] | composite z-score [6] | composite z-score [7] | z-score [8] | composite z-score [9] | composite z-score [10] | composite z-score [11] | z-score [12] | z-score [13] | z-score [14] | composite z-score [15] | z-score [16] | composite z-score [17] | composite z-score [18] | composite z-score [19] | composite z-score [20]
Cc1ccc(S[C@]2(C(=O)NCC(F)(F)F)CC(=O)N(Cc3ccccc3)[C@@H]2c2ccc(CO)cc2)cc1 | 0.2 | 0.179 | -0.158 | -0.453 | -0.851 | 0.248 | 0.463 | -2.41 (inactive) | -0.543 | -0.266 | 0.293 | 0.249 (inactive) | -1.2 (inactive) | -0.711 (inactive) | 2.06 | -1.68 (inactive) | -0.137 | -0.92 | -0.681 | -0.178
CC1CC/C=C\[C@H]2OC34C=CCN(C(C)C)C(=O)[C@H]3N(CCCCCO)C(=O)[C@@H]4C2C(=O)O1 (stereo not given in full) | 0.4 | -1.06 | -0.0996 | -0.47 | -0.704 | -0.187 | 0.0093 | 0.371 (inactive) | -0.386 | -0.191 | -0.897 | -0.104 (inactive) | -0.931 (inactive) | -0.958 (inactive) | -0.573 | 0.827 (inactive) | -0.139 | -1.43 | -0.208 | -0.281
O=C1NC(=O)C2C1C=CC(C(O)c1c(F)cccc1Cl)N2Nc1ccccn1 (stereo not given) | 0.154 | 0.238 | 0.0182 | 0.474 | 0.55 | 1.53 | 0.633 | 0.569 (inactive) | -0.014 | 0.0576 | 0.409 | 0.107 (inactive) | 0.983 (inactive) | 0.0515 (inactive) | -0.191 | -0.764 (inactive) | 0.21 | 0.148 | 0.01 | 0.213
CC(=O)n1cc(C(O)C2C=CC3C(=O)N(c4ccccc4)C(=O)C3N2Nc2ccccc2)c2ccccc21 (stereo not given) | 1.87 | 0.489 | 0.447 | 0.893 | 1.52 | 0.837 | 1.11 | 0.621 (inactive) | 1.1 | -0.0702 | 0.174 | 0.514 (inactive) | 0.965 (inactive) | 0.102 (inactive) | 2.73 | -1.18 (inactive) | 0.203 | -0.272 | 0.816 | 0.672
Cc1ccc(S[C@]2(C(=O)NC(C)C)CC(=O)N(Cc3ccccc3C(F)(F)F)[C@@H]2c2ccc(CO)cc2I)cc1 | 1.01 | -0.685 | -0.0924 | -0.545 | -1.67 | 1.91 | 1.17 | -0.62 (inactive) | -0.415 | -0.274 | 1.13 | -2.32 (inactive) | -4.49 (inactive) | 1.18 (inactive) | 0.515 | -1.73 (inactive) | 0.0844 | -0.76 | -0.669 | -0.283
O=C1NCC(=O)N2[C@@H]1C[C@@H](C(=O)O)[C@H]2c1ccc(O)cc1 | 0.257 | 0.433 | 0.0121 | 0.593 | -0.218 | 1.81 | 1.39 | 4.94 (inactive) | 0.0816 | -0.0618 | 1.56 | 0.442 (inactive) | -0.498 (inactive) | 0.318 (inactive) | 2.6 | 0.984 (inactive) | 0.0875 | 1.44 | 1.08 | -0.326
CCOC(=O)C1=CC[C@@H](c2ccccc2C(F)(F)F)N(S(=O)(=O)c2ccc(C)cc2)C1 | 0.811 | 1.54 | 0.313 | 1.1 | 1.67 | 1.79 | 1.28 | -3.59 (inactive) | 0.997 | -0.0439 | 1.5 | -2.43 (inactive) | -0.598 (inactive) | 0.105 (inactive) | 2.63 | -0.607 (inactive) | 0.495 | 0.03 | 1.04 | 0.678
C=C(/C(=C/C[C@@H](OC(=O)c1ccncc1)c1ccccc1OCCO)c1cc(C(=O)OC)ccc1OC)C(C)C | -0.259 | 0.584 | -0.0352 | 0.533 | 0.311 | 0.878 | 1.1 | -1.31 (inactive) | 0.586 | 0.0854 | 1.56 | 0.381 (inactive) | -0.633 (inactive) | -0.338 (inactive) | 3.07 | 0.616 (inactive) | -0.0155 | 0.88 | 1.01 | -0.0353
COC(=O)Cn1c(C(=O)N2CCCC2)cc2c1C[C@H]1CN(C(=O)c3ccccc3)[C@@](Cc3ccc(F)cc3)(C(=O)OC)[C@@H]21 | -0.366 | 0.281 | -0.0329 | 0.0839 | 0.358 | 2 | 1.07 | -0.566 (inactive) | 0.131 | 0.0845 | -0.533 | -1.98 (inactive) | 0.562 (inactive) | -1.24 (inactive) | 2.03 | 0.782 (inactive) | -0.0199 | -0.405 | -0.251 | -0.363
CC(CO)N1C(=O)[C@@H]2C3C(=O)OCCC/C=C\[C@H]3OC23C=CCN(Cn2nnc4ccccc42)C(=O)[C@@H]13 (stereo not given in full) | -0.185 | -0.469 | -0.107 | 0.285 | -0.722 | 1.7 | 1.34 | -1.11 (inactive) | -0.161 | 0.21 | -1.18 | 0.216 (inactive) | -0.152 (inactive) | -0.637 (inactive) | -1.1 | 0.333 (inactive) | -0.198 | -0.254 | 0.219 | -0.152
